# The panel holds about 79,000 compounds, 15% with a hit somewhere; the sample as a whole holds those more often. Values without a mark were called inactive. Active and inactive are the calls of the source. No stated cut-off is given here; in the data, active means growth inhibition above about 70%; inactive means the rest.
# Experiments:
# [1] = NCI Yeast Anticancer Drug Screen. Data for the wt2 strain (AID 169);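 further: 0% = growth of vehicle-treated yeast cultures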; conditions: S. cerevisiae wt2 strain growth inhibition, hits give high values
# Summary of the method: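 Treated yeast vs. vehicle-treated yeast: growth inhibition determined.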
# [2] = NCI Yeast Anticancer Drug Screen. Data for the mlh1 strain (AID 171);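 further: 0% = growth of vehicle-treated control cultures of the same strain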; conditions: S. cerevisiae mlh1 strain growth inhibition, hits give high values
# Summary of the method: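 A yeast strain with a defined genetic lesion serves as the test organism. Cultures receive compound or vehicle, and growth is measured.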
# [3] = NCI Yeast Anticancer Drug Screen. Data for the sgs1 strain (AID 173);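 further: 0% = growth of vehicle-only control cultures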; conditions: S. cerevisiae sgs1 mutant, hits give high values
# Summary of the method: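 A genetically defined yeast mutant is incubated with the test compound, and its growth is compared to that of the same strain given vehicle.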
# [4] = NCI Yeast Anticancer Drug Screen. Data for the mlh1 rad18 strain (AID 175); conditions: S. cerevisiae mlh1 rad18 strain growth inhibition, hits give high values
# Summary of the method: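 Steps: expose repair-defective yeast to compound; measure growth; express inhibition against vehicle-treated controls.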
# [5] = NCI Yeast Anticancer Drug Screen. Data for the rad18 strain (AID 177); conditions: S. cerevisiae rad18 mutant growth inhibition, hits give high values
# Summary of the method: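 Measured value is growth inhibition of a yeast strain bearing a DNA repair alteration, referenced to vehicle-treated cells.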
# [6] = NCI Yeast Anticancer Drug Screen. Data for the rad52 strain (AID 147);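 further: 0% = growth of vehicle-treated control cultures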; conditions: S. cerevisiae rad52 mutant growth inhibition, hits give high values
# Summary of the method: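 Here a repair-compromised yeast strain receives each compound; its growth is then quantified and normalised to vehicle-only controls.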
# [7] = NCI Yeast Anticancer Drug Screen. Data for the wt1 strain (AID 149);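 further: 0% = growth of vehicle-treated wt1 cultures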; conditions: S. cerevisiae wt1 strain (SPY 50644) growth inhibition, hits give high values
# Summary of the method: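 Readout: yeast growth inhibition, normalised to vehicle controls, in the wt1 strain exposed to test compounds.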
# [8] = NCI Yeast Anticancer Drug Screen. Data for the rad50EPP+ strain (AID 151);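 further: 0% = growth of vehicle-treated control cultures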; conditions: S. cerevisiae rad50 mutant strain, hits give high values
# Summary of the method: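 Read-out is yeast growth inhibition relative to vehicle; cells used were the rad50EPP+ strain.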
# [9] = NCI Yeast Anticancer Drug Screen. Data for the mgt1 strain (AID 153); conditions: S. cerevisiae mgt1 mutant growth inhibition, hits give high values
# Summary of the method: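 Measured: inhibition of mgt1 yeast growth by compound, normalized to vehicle-treated cultures.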
# [10] = NCI Yeast Anticancer Drug Screen. Data for the rad50 strain (AID 155);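 further: 0% = growth of vehicle-only cultures of the same strain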; conditions: S. cerevisiae rad50 strain growth inhibition, hits give high values
# Summary of the method: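 Compounds were tested on a yeast strain with an engineered DNA damage repair alteration; the reported value is growth inhibition normalised to vehicle treatment.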
# [11] = NCI Yeast Anticancer Drug Screen. Data for the mec2-1 strain (AID 157); conditions: S. cerevisiae mec2-1 strain, hits give high values
# Summary of the method: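 Using mec2-1 yeast: add compound, measure growth, express inhibition versus vehicle-treated cultures.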
# [12] = NCI Yeast Anticancer Drug Screen. Data for the rad14 strain (AID 159);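 further: 0% = growth of vehicle-treated control cultures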; conditions: S. cerevisiae rad14 strain growth inhibition, hits give high values
# Summary of the method: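 Compound-treated yeast with a defined DNA-repair lesion; growth inhibition normalised to vehicle-treated cultures.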
# [13] = NCI Yeast Anticancer Drug Screen. Data for the sgs1 mgt1 strain (AID 161);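 further: 0% = growth of cultures given vehicle only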; conditions: S. cerevisiae sgs1 mgt1 strain, hits give high values
# Summary of the method: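 Growth of a repair-deficient yeast mutant was monitored after compound treatment and expressed as inhibition relative to vehicle-treated cultures.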
# [14] = NCI Yeast Anticancer Drug Screen. Data for the CLN2oe strain (AID 163);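 further: 0% = growth of vehicle-only control cultures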; conditions: S. cerevisiae CLN2oe strain, hits give high values
# Summary of the method: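 Whole-cell yeast growth assay. A strain engineered for altered cell-cycle control received compound, and inhibition relative to vehicle-treated cultures was recorded.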
# [15] = NCI Yeast Anticancer Drug Screen. Data for the cln2 rad14 strain (AID 165);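 further: 0% = growth equal to vehicle treated cultures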; conditions: S. cerevisiae cln2 rad14 strain, hits give high values
# Summary of the method: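 Yeast strain cln2 rad14, bearing defects in cell cycle control and DNA repair, serves as the test system; values reflect growth inhibition compared with vehicle.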
# [16] = NCI Yeast Anticancer Drug Screen. Data for the bub3 strain (AID 167); conditions: S. cerevisiae bub3 mutant strain, hits give high values
# Summary of the method: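 Growth of a checkpoint-deficient yeast mutant is measured after compound exposure. Values represent inhibition relative to vehicle.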
# [17] = at 5.0 µM (retest, dose inferred, filed as 0.5)
# [18] = at 50.0 µM (retest, dose inferred, filed as 5.0)
smiles,measurement,setting,value
NC1=NNC2(C(N)=N1)c1ccccc1-c1ccccc12,growth inhibition,[1]; at 1.2 µM,-10%
same,growth inhibition,[1]; at 3.7 µM,-16%
same,growth inhibition,[1]; at 11.0 µM,-18%
same,growth inhibition,[1]; at 33.0 µM,-2%
same,growth inhibition,[1]; at 100.0 µM,97% (active)
same,growth inhibition,[2]; at 1.2 µM,10%
same,growth inhibition,[2]; at 3.7 µM,-2%
same,growth inhibition,[2]; at 11.0 µM,3%
same,growth inhibition,[2]; at 33.0 µM,53%
same,growth inhibition,[2]; at 100.0 µM,97% (active)
same,growth inhibition,[3]; at 1.2 µM,12%
same,growth inhibition,[3]; at 3.7 µM,17%
same,growth inhibition,[3]; at 11.0 µM,11%
same,growth inhibition,[3]; at 33.0 µM,33%
same,growth inhibition,[3]; at 100.0 µM,97% (active)
same,growth inhibition,[4]; [17],-25%
same,growth inhibition,[4]; [18],81% (active)
same,growth inhibition,[4]; at 50.0 µM,79.3% (active)
same,growth inhibition,[5]; at 1.2 µM,-4%
same,growth inhibition,[5]; at 3.7 µM,-5%
same,growth inhibition,[5]; at 11.0 µM,-17%
same,growth inhibition,[5]; at 33.0 µM,18%
same,growth inhibition,[5]; at 100.0 µM,97% (active)
COc1ccc(C/C=N/Nc2ccc([N+](=O)[O-])cc2)cc1OC,growth inhibition,[6]; at 1.2 µM,8%
same,growth inhibition,[6]; at 3.7 µM,12%
same,growth inhibition,[6]; at 11.0 µM,18%
same,growth inhibition,[6]; at 33.0 µM,39%
same,growth inhibition,[6]; at 100.0 µM,42%
same,growth inhibition,[7]; at 1.2 µM,4%
same,growth inhibition,[7]; at 3.7 µM,2%
same,growth inhibition,[7]; at 11.0 µM,5%
same,growth inhibition,[7]; at 33.0 µM,-1%
same,growth inhibition,[7]; at 100.0 µM,2%
same,growth inhibition,[8]; at 1.2 µM,15%
same,growth inhibition,[8]; at 3.7 µM,29%
same,growth inhibition,[8]; at 11.0 µM,33%
same,growth inhibition,[8]; at 33.0 µM,35%
same,growth inhibition,[8]; at 100.0 µM,51%
same,growth inhibition,[9]; at 1.2 µM,2%
same,growth inhibition,[9]; at 3.7 µM,12%
same,growth inhibition,[9]; at 11.0 µM,9%
same,growth inhibition,[9]; at 33.0 µM,4%
same,growth inhibition,[9]; at 100.0 µM,23%
same,growth inhibition,[10]; at 1.2 µM,27%
same,growth inhibition,[10]; at 3.7 µM,36%
same,growth inhibition,[10]; [17],9%
same,growth inhibition,[10]; at 11.0 µM,28%
same,growth inhibition,[10]; at 33.0 µM,56%
same,growth inhibition,[10]; [18],97% (active)
same,growth inhibition,[10]; at 50.0 µM,98.1% (active)
same,growth inhibition,[10]; at 100.0 µM,66%
same,growth inhibition,[11]; at 1.2 µM,1%
same,growth inhibition,[11]; at 3.7 µM,3%
same,growth inhibition,[11]; [17],16%
same,growth inhibition,[11]; at 11.0 µM,4%
same,growth inhibition,[11]; at 33.0 µM,1%
same,growth inhibition,[11]; [18],98% (active)
same,growth inhibition,[11]; at 50.0 µM,97.3% (active)
same,growth inhibition,[11]; at 100.0 µM,6%
same,growth inhibition,[12]; at 1.2 µM,3%
same,growth inhibition,[12]; at 3.7 µM,12%
same,growth inhibition,[12]; at 11.0 µM,23%
same,growth inhibition,[12]; at 33.0 µM,25%
same,growth inhibition,[12]; at 100.0 µM,30%
same,growth inhibition,[13]; [17],9%
same,growth inhibition,[13]; [18],97% (active)
same,growth inhibition,[13]; at 50.0 µM,97.5% (active)
same,growth inhibition,[14]; at 1.2 µM,8%
same,growth inhibition,[14]; at 3.7 µM,6%
same,growth inhibition,[14]; at 11.0 µM,12%
same,growth inhibition,[14]; at 33.0 µM,1%
same,growth inhibition,[14]; at 100.0 µM,20%
same,growth inhibition,[15]; [17],-3%
same,growth inhibition,[15]; [18],89% (active)
same,growth inhibition,[15]; at 50.0 µM,54.4%
same,growth inhibition,[16]; at 1.2 µM,3%
same,growth inhibition,[16]; at 3.7 µM,2%
same,growth inhibition,[16]; [17],12%
same,growth inhibition,[16]; at 11.0 µM,8%
same,growth inhibition,[16]; at 33.0 µM,13%
same,growth inhibition,[16]; [18],97% (active)
same,growth inhibition,[16]; at 50.0 µM,98.2% (active)
same,growth inhibition,[16]; at 100.0 µM,23%
same,growth inhibition,[1]; at 1.2 µM,-2%
same,growth inhibition,[1]; at 3.7 µM,-1%
same,growth inhibition,[1]; at 11.0 µM,5%
same,growth inhibition,[1]; at 33.0 µM,5%
same,growth inhibition,[1]; at 100.0 µM,-3%
same,growth inhibition,[2]; at 1.2 µM,-1%
same,growth inhibition,[2]; at 3.7 µM,6%
same,growth inhibition,[2]; at 11.0 µM,9%
same,growth inhibition,[2]; at 33.0 µM,11%
same,growth inhibition,[2]; at 100.0 µM,31%
same,growth inhibition,[3]; at 1.2 µM,-17%
same,growth inhibition,[3]; at 3.7 µM,-24%
same,growth inhibition,[3]; at 11.0 µM,-8%
same,growth inhibition,[3]; at 33.0 µM,48%
same,growth inhibition,[3]; at 100.0 µM,73% (active)
same,growth inhibition,[4]; [17],7%
same,growth inhibition,[4]; [18],98% (active)
same,growth inhibition,[4]; at 50.0 µM,97.8% (active)
same,growth inhibition,[5]; at 1.2 µM,15%
same,growth inhibition,[5]; at 3.7 µM,43%
same,growth inhibition,[5]; at 11.0 µM,26%
same,growth inhibition,[5]; at 33.0 µM,20%
same,growth inhibition,[5]; at 100.0 µM,56%

# — PubChem BioAssay (NCI)
